Measurements published in PubChem BioAssay (EPA / NIEHS).
Activity calls are given as the source filed them. Rule for the calls: active = hit-call score of the fitted dose curve at least 0.9, where 1 is the maximum; inactive = score below 0.9.

Molecular target: Cellular tumor antigen p53 (Homo sapiens) (UniProt P04637)
Assay: ATG_p53_CIS: Attagene CIS-FACTORIAL HepG2 Assay for human p53 Transcription Factor (AID 2282994)
Details: HepG2 p53 cis-element reporter, Attagene mRNA; actives raise or lower the signal
Protocol: ATG_CIS is a cell-based, multiplexed-readout assay that uses HepG2, a human liver cell line, with measurements taken at 24 hours after chemical dosing in a 24-well plate.ATG_p53_CIS is one of 52 assay component(s) measured or calculated from the ATG_CIS assay. It is designed to make measurements of mRNA induction, a form of inducible reporter, as detected with fluorescence intensity signals by Reverse transcription polymerase chain reaction (RT-PCR) and Capillary electrophoresis technology.Data from the assay component ATG_p53_CIS was analyzed into 1 assay endpoint. This assay endpoint, ATG_p53_CIS, was analyzed with bidirectional fitting relative to DMSO as the negative control and baseline of activity. Using a type of inducible reporter, measures of mRNA for gain or loss-of-signal activity can be used to understand the reporter gene at the transcription factor-level as they relate to the gene TP53. Furthermore, this assay endpoint can be referred to as a primary readout, because this assay has produced multiple assay endpoints where this one serves a reporter gene function. To generalize the intended target to other relatable targets, this assay endpoint is annotated to the dna binding intended target family, where the subfamily is tumor suppressor.
Human liver HepG2 cells are transiently transfected with multiple reporter transcription units (MRTUs) in 6-well plates using FuGene 6 reagent (Roche; 3 ml FuGene/1 mg DNA). The MRTU constructs are regulated by a cis-regulating element (promoter). […] A major difference between the CIS and TRANS system is that in CIS activities of endogenous TFs are measured, whereas the TRANS assay evaluates changes in activities of exogenous, chimeric NR-Gal4 proteins. […] At the end of 24 hour incubation, total RNA was isolated using TriZol reagent (Invitrogen). The isolated RNA is then reverse-transcribed using oligo(dT) primer and Mo-MLV reverse transcriptase (Invitrogen) with DNAse I (Ambion) treatment for 30 min. The one-tenth of the produced cDNA was amplified by PCR using Taq DNA polymerase (Invitrogen) and two reporter sequence-specific primers. The PCR products were fluorescently labeled by primer extension with 6-arboxyfluorescein (6-FAM) 5'-labeled reporter sequence-specific primer (2 min at 95 C, 20 s at 68 C and 10 min at 72 C) and these products were digested with 5U of HpaI (New England Biolabs) for 2h at 37 C. The fragments were purified using Qiaquick PCR columns (Qiagen), analyzed on an ABI 3130xL genetic analyzer (Applied Biosystems) with peak positions identified by using a set of X-rhodamine (ROX)-labeled MapMarker1000 molecular weight standards (BioVentures). The raw capillary electrophoresis data was processed using Attagraph software (Attagene).

Sequence of Cellular tumor antigen p53 (Homo sapiens) (P04637 whole entry, looked up): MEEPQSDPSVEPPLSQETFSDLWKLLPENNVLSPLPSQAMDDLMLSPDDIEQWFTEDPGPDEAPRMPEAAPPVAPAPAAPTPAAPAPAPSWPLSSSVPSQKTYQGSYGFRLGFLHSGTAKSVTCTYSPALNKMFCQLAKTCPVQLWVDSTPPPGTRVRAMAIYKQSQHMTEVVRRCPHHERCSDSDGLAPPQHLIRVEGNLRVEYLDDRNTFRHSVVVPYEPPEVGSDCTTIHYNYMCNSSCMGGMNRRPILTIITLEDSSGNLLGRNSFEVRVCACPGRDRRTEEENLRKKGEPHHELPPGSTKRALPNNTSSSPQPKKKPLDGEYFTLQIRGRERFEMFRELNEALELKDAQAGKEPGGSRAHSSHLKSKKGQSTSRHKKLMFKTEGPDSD

How did the AC50 turn out when CCCCN(CCCC)C(=O)N(CCCC)CCCC was run?
The AC50 was 33.4 µM (active).

Which outcome does the source give for CCCCOCC here?
Its outcome is “inactive”.

CCCCCCCCCCCCCCCC(=O)OC/C=C(C)/C=C/C=C(C)/C=C/C1=C(C)CCCC1(C)C was tested. Which outcome did it give?
Its outcome is “inactive”.

With C=C(C)C(=O)OCC(CC)(COC(=O)C(=C)C)COC(=O)C(=C)C as the molecule, how does the outcome read?
The outcome was “inactive”.

Which outcome does the source give for CCC1CCCCC1 here?
Its outcome is “inactive”.

Which outcome does the source give for CS(C)=O here?
The outcome was “inactive”.

Which outcome does the source give for CC(=O)O[C@H]1C[C@@H]2CC[C@@]1(C)C2(C)C here?
The outcome was “inactive”.

For CC(C)(C)c1ccc(C(=O)O)cc1, which outcome is on record?
Its outcome is “inactive”.

Which outcome does the source give for Nc1ccc(Cl)c([N+](=O)[O-])c1 here?
Its outcome is “inactive”.

C=CCCCCCCCCCC was tested. Which outcome did it give?
Its outcome is “inactive”.

With O=C1OC[C@H](Cc2cccc(O)c2)[C@H]1Cc1cccc(O)c1 as the molecule, how does the outcome read?
Its outcome is “inactive”.

How did the outcome turn out when c1ccc(CCc2ccccc2)cc1 was run?
Its outcome is “inactive”.

With Nc1ccc(NCCO)c([N+](=O)[O-])c1 as the molecule, how does the outcome read?
The outcome was “inactive”.

CC(=O)O[C@@H]1C[C@@H]2CC[C@@]1(C)C2(C)C was tested. Which outcome did it give?
Its outcome is “inactive”.

For Cc1[nH]c(=O)c(C#N)cc1-c1ccncc1, which outcome is on record?
The outcome was “inactive”.

How did the outcome turn out when CCCC(=O)OCCc1ccccc1 was run?
The outcome was “inactive”.

For CCCSc1ccc2nc(NC(=O)OC)[nH]c2c1, which outcome is on record?
The outcome was “inactive”.

For O=C(O)CCCCCCCCCCCC(=O)O, which outcome is on record?
Its outcome is “inactive”.

Which outcome does the source give for CC(C)CCCCCCc1ccc(OCCOCCO)cc1 here?
The outcome was “inactive”.

For CC(C)(C)CC(C)(C)c1ccc(OCCOCC[N+](C)(C)Cc2ccccc2)cc1, which AC50 is on record?
The AC50 was 8.35 µM (active).

For C[C@H]1C[C@@H](O)CC(C)(C)C1, which outcome is on record?
The outcome was “inactive”.

Which outcome does the source give for C=CCOC(=O)CCCCCC here?
The outcome was “inactive”.

Which outcome does the source give for CCCCCCCCSCCO here?
Its outcome is “inactive”.

How did the outcome turn out when C=C(C)C(=O)OCCOC1CC2CC1C1C=CCC21 (stereo not given) was run?
Its outcome is “inactive”.

For COC(=O)Nc1ccc(Cl)c(Cl)c1, which outcome is on record?
Its outcome is “inactive”.

With Cc1cc(C)nc(NS(=O)(=O)c2ccc(N)cc2)n1 as the molecule, how does the outcome read?
Its outcome is “inactive”.

With O=C(O)COCC(=O)O as the molecule, how does the outcome read?
The outcome was “inactive”.

Which outcome does the source give for CN(C)C(=S)SC(=S)N(C)C here?
Its outcome is “inactive”.

COCCOC(=O)c1ccccc1C(=O)OCCOC was tested. Which outcome did it give?
Its outcome is “inactive”.

Which outcome does the source give for C1CCOC1 here?
The outcome was “inactive”.

Which outcome does the source give for NCc1ccco1 here?
Its outcome is “inactive”.

Which outcome does the source give for c1ccc2cc(Nc3ccc(Nc4ccc5ccccc5c4)cc3)ccc2c1 here?
Its outcome is “inactive”.

With Cc1c(Cl)cccc1[N+](=O)[O-] as the molecule, how does the outcome read?
Its outcome is “inactive”.

With O=C1NC2NC(=O)NC2N1 (stereo not given) as the molecule, how does the outcome read?
The outcome was “inactive”.

NCC1CCCC(CN)C1 (stereo not given) was tested. Which outcome did it give?
Its outcome is “inactive”.

How did the outcome turn out when CC(=O)C(C)O (stereo not given) was run?
Its outcome is “inactive”.

With CCCCCCCCCCCC(=O)OC[C@@H](O)[C@H]1OC[C@H](O)[C@H]1O as the molecule, how does the outcome read?
The outcome was “inactive”.

Which outcome does the source give for OC[C@H]1O[C@@H](Oc2ccc(O)cc2)[C@H](O)[C@@H](O)[C@@H]1O here?
Its outcome is “inactive”.

For O=C(O)CCCCCCCCC(=O)O, which outcome is on record?
Its outcome is “inactive”.

For CCCCSCCCC, which outcome is on record?
The outcome was “inactive”.
